Assay results from PubChem BioAssay (NCI).
Compounds without any hit were thinned out: in the full panel of roughly 79,000, 15% have a hit. Unmarked numbers belong to inactive results. Calls of active or inactive are those of the source. Rule as the data show it: active = growth inhibition above about 70%; inactive = the rest.

Assays:
[1] = NCI Yeast Anticancer Drug Screen. Data for the rad50 strain (AID 155);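 also: 0% = growth of vehicle-only cultures of the same strain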; details: S. cerevisiae rad50 strain growth inhibition; at 50.0 µM; hits give high values
Procedure, shortened: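 Genetically altered yeast (DNA repair pathway); compound treatment; growth inhibition vs vehicle ctrl.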

[2] = NCI Yeast Anticancer Drug Screen. Data for the mec2-1 strain (AID 157); details: S. cerevisiae mec2-1 strain, at 50.0 µM, hits give high values
Procedure, shortened: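 Mutant yeast (mec2-1) grown with compound; growth inhibition relative to vehicle control reported.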

[3] = NCI Yeast Anticancer Drug Screen. Data for the sgs1 mgt1 strain (AID 161);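 also: 0% = growth of cultures given vehicle only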; details: S. cerevisiae sgs1 mgt1 strain, at 50.0 µM, hits give high values
Procedure, shortened: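 Yeast cells carrying a defined DNA-repair defect were exposed to test compounds. Growth inhibition was measured relative to vehicle-treated controls.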

[4] = NCI Yeast Anticancer Drug Screen. Data for the cln2 rad14 strain (AID 165);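 also: 0% = growth equal to vehicle treated cultures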; details: S. cerevisiae cln2 rad14 strain, at 50.0 µM, hits give high values
Procedure, shortened: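 Readout is yeast growth inhibition versus vehicle-treated controls, using a strain with cln2 and rad14 alterations exposed to compound.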

[5] = NCI Yeast Anticancer Drug Screen. Data for the bub3 strain (AID 167); details: S. cerevisiae bub3 mutant strain, at 50.0 µM, hits give high values
Procedure, shortened: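 Yeast carrying a defined mutation is treated with each compound, and growth is compared with that of vehicle-exposed cells to give inhibition.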

[6] = NCI Yeast Anticancer Drug Screen. Data for the mlh1 rad18 strain (AID 175); details: S. cerevisiae mlh1 rad18 strain growth inhibition; at 50.0 µM; hits give high values
Procedure, shortened: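 Genetically defined yeast (DNA repair-deficient) exposed to compounds; growth inhibition determined relative to vehicle.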

O=C(NCc1ccc([N+](=O)[O-])cc1)c1ccccc1
growth inhibition [1]: 4.15%
growth inhibition [2]: 4.45%
growth inhibition [3]: -6.4%
growth inhibition [4]: 10.1%
growth inhibition [5]: 0.85%
growth inhibition [6]: 6.7%

CCn1c(=O)c2c3cc(OC(C)=O)ccc3oc2c2ccc(OC(C)=O)cc21
growth inhibition [1]: -23.3%
growth inhibition [2]: -24.4%
growth inhibition [3]: -6.8%
growth inhibition [4]: 10.3%
growth inhibition [5]: 12.9%
growth inhibition [6]: -4.75%

C/C(CC(=O)Nc1cccc([N+](=O)[O-])c1)=N\NC(=O)C[n+]1ccccc1
growth inhibition [1]: 15.5%
growth inhibition [2]: -16.9%
growth inhibition [3]: -0.65%
growth inhibition [4]: 19.1%
growth inhibition [5]: 0.5%
growth inhibition [6]: -3.35%

COC(=O)CCCCCCCCC(=O)OC
growth inhibition [1]: 8.9%
growth inhibition [2]: 33.8%
growth inhibition [3]: 8.8%
growth inhibition [4]: 8.95%
growth inhibition [5]: 25.8%
growth inhibition [6]: 7.15%

CC(=O)C1C(=O)C(=O)N(c2ccccc2N2C(=O)C(=O)C(C(C)=O)C2=O)C1=O (stereo unspecified)
growth inhibition [1]: 18.6%
growth inhibition [2]: -2.25%
growth inhibition [3]: 10.8%
growth inhibition [4]: 17.8%
growth inhibition [5]: -2.35%
growth inhibition [6]: 25.8%

O=C1c2ccccc2CCC12OC2c1ccccn1 (stereo unspecified)
growth inhibition [1]: 67.8%
growth inhibition [2]: 78.5% (active)
growth inhibition [3]: 55%
growth inhibition [4]: -6%
growth inhibition [5]: 89.9% (active)
growth inhibition [6]: 84.2% (active)

O=C(O)C1NCCC1Oc1ccccc1 (stereo unspecified)
growth inhibition [1]: -3.9%
growth inhibition [2]: -3.7%
growth inhibition [3]: -16%
growth inhibition [4]: -12.8%
growth inhibition [5]: -1.5%
growth inhibition [6]: 2.65%

COC(=O)C1=C(O)c2cc(-c3ccccc3)c(-c3ccccc3)c(C#N)c2NC(=O)C1
growth inhibition [1]: 32.5%
growth inhibition [2]: 23.9%
growth inhibition [3]: 12.9%
growth inhibition [4]: 11.1%
growth inhibition [5]: -4.25%
growth inhibition [6]: 30.4%

CN(c1ccccc1Cl)S(=O)(=O)c1ccc([N+](=O)[O-])cc1
growth inhibition [1]: -14.2%
growth inhibition [2]: -45.9%
growth inhibition [3]: 12.2%
growth inhibition [4]: 3.9%
growth inhibition [5]: 26.4%
growth inhibition [6]: -2.25%

Cc1ccc2[nH]c(=O)cc(C(F)(F)F)c2c1
growth inhibition [1]: 13.2%
growth inhibition [2]: 6.35%
growth inhibition [3]: 5.4%
growth inhibition [4]: -2.1%
growth inhibition [5]: -15.2%
growth inhibition [6]: 21.7%

COC(=O)c1cc2c(n1S(=O)(=O)c1ccc(C)cc1)C(=O)C(=O)c1[nH]cc(C(=O)OCc3ccccc3)c1-2
growth inhibition [1]: 0.6%
growth inhibition [2]: 3.7%
growth inhibition [3]: 20.6%
growth inhibition [4]: 8.9%
growth inhibition [5]: 14%
growth inhibition [6]: 13.5%

CNC(=S)/C(C(C)=O)=C(\C)Nc1ccccc1
growth inhibition [1]: -0.95%
growth inhibition [2]: -5.55%
growth inhibition [3]: -8.05%
growth inhibition [4]: -32.1%
growth inhibition [5]: -14.6%
growth inhibition [6]: 15.2%

CC(C)=CCSC(N)N
growth inhibition [1]: 14.4%
growth inhibition [2]: 21.1%
growth inhibition [3]: 24.1%
growth inhibition [4]: 9.35%
growth inhibition [5]: 17.4%
growth inhibition [6]: -1.7%

COc1ccc(NC(=O)NCc2ccc(C)cc2)cc1
growth inhibition [1]: 4.45%
growth inhibition [2]: 33.8%
growth inhibition [3]: 33.8%
growth inhibition [4]: -5.5%
growth inhibition [5]: 7.85%
growth inhibition [6]: 26.9%

CCCC(=O)Oc1ccc(Cl)cc1C
growth inhibition [1]: -2.3%
growth inhibition [2]: -1.05%
growth inhibition [3]: 2.85%
growth inhibition [4]: -57.6%
growth inhibition [5]: -13.6%
growth inhibition [6]: -3.85%

c1ccc(N2CCN(c3ccccc3)C2)cc1
growth inhibition [1]: -33.8%
growth inhibition [2]: -13.3%
growth inhibition [3]: -12.8%
growth inhibition [4]: 8.65%
growth inhibition [5]: 9.1%
growth inhibition [6]: 11.5%

O=[N+]([O-])c1ccc(N/N=C\C2C=CCCC2)c([N+](=O)[O-])c1 (stereo unspecified)
growth inhibition [1]: -13.2%
growth inhibition [2]: -0.1%
growth inhibition [3]: -5.65%
growth inhibition [4]: -31.8%
growth inhibition [5]: -1.05%
growth inhibition [6]: -19.9%

COC(=O)c1ccc(O)c(CN(C)C)c1
growth inhibition [1]: 26.6%
growth inhibition [2]: -10.6%
growth inhibition [3]: 6.6%
growth inhibition [4]: 3.4%
growth inhibition [5]: -15.1%
growth inhibition [6]: 18.8%

O=C1C2C3CCC(C3)C2N1Cc1ccccc1 (stereo unspecified)
growth inhibition [1]: 5.8%
growth inhibition [2]: -1.65%
growth inhibition [3]: -2.15%
growth inhibition [4]: -27.2%
growth inhibition [5]: 13.6%
growth inhibition [6]: -14.8%

COC1OC2COC(c3ccccc3)OC2C(NC(C)=O)C1OC(C)=O (stereo unspecified)
growth inhibition [1]: 4.6%
growth inhibition [2]: 17.7%
growth inhibition [3]: 8.9%
growth inhibition [4]: 9.9%
growth inhibition [5]: -12.5%
growth inhibition [6]: -13.1%

CCOC(=O)c1nn2c(nc1=O)sc1ccc3ccccc3c12
growth inhibition [1]: -22%
growth inhibition [2]: -5.7%
growth inhibition [3]: 7.8%
growth inhibition [4]: 32.1%
growth inhibition [5]: 25%
growth inhibition [6]: 2.05%

CCOC(=O)c1ccc(N)cc1
growth inhibition [1]: 19.2%
growth inhibition [2]: 20.1%
growth inhibition [3]: -3.1%
growth inhibition [4]: -9.55%
growth inhibition [5]: -18.6%
growth inhibition [6]: -1.8%

CCCCCCCCCCCc1cc(=O)c2c(O)cccc2o1
growth inhibition [1]: -5%
growth inhibition [2]: -28.6%
growth inhibition [3]: 9.55%
growth inhibition [4]: -3.9%
growth inhibition [5]: 4%
growth inhibition [6]: -14.4%

[O-][N+](CCO)(CCO)Cc1ccccc1
growth inhibition [1]: 14.1%
growth inhibition [2]: 1.05%
growth inhibition [3]: 19.8%
growth inhibition [4]: 6.2%
growth inhibition [5]: 9.65%
growth inhibition [6]: 26.6%

COn1nnc2c([N+](=O)[O-])cccc21
growth inhibition [1]: 18.8%
growth inhibition [2]: -6%
growth inhibition [3]: -3.15%
growth inhibition [4]: -22.9%
growth inhibition [5]: -16.4%
growth inhibition [6]: 5%

CCOC(=O)C(C)(NC(=O)c1ccc(NCc2ccc3nc(NC(=O)c4ccccc4)nc(NC(=O)c4ccccc4)c3c2)cc1)C(=O)OCC
growth inhibition [1]: -4.1%
growth inhibition [2]: -24%
growth inhibition [3]: 7.5%
growth inhibition [4]: -24.1%
growth inhibition [5]: -16.5%
growth inhibition [6]: -8.45%

CC(=O)Oc1ccccc1C(=O)OC(=O)c1ccccc1OC(C)=O
growth inhibition [1]: 5.3%
growth inhibition [2]: -10.2%
growth inhibition [3]: -1.7%
growth inhibition [4]: -9.85%
growth inhibition [5]: 0%
growth inhibition [6]: 6.75%

Nc1nc2ccc(Br)cc2s1
growth inhibition [1]: 9.3%
growth inhibition [2]: 26.6%
growth inhibition [3]: 35.9%
growth inhibition [4]: 11.6%
growth inhibition [5]: 32.5%
growth inhibition [6]: 32.4%

Cc1c(C(=N)N)oc2ccccc12
growth inhibition [1]: 6.3%
growth inhibition [2]: 0.05%
growth inhibition [3]: 0.4%
growth inhibition [4]: -31.5%
growth inhibition [5]: -4.15%
growth inhibition [6]: 3.95%

CCOC(=O)c1[nH]cc(C)c1-c1c[nH]c2ccccc12
growth inhibition [1]: 31%
growth inhibition [2]: 27.6%
growth inhibition [3]: 20.4%
growth inhibition [4]: 19.7%
growth inhibition [5]: -4.05%
growth inhibition [6]: 41.2%

CCOC(=O)N1C=NC23C(c4ccccc4)C(c4ccccc4)C12C(=O)N(C)C(=O)N3C (stereo unspecified)
growth inhibition [1]: -1.55%
growth inhibition [2]: -9.2%
growth inhibition [3]: 0.7%
growth inhibition [4]: -26.8%
growth inhibition [5]: -8.35%
growth inhibition [6]: -30.9%

CN(CC1=C(O)C(=O)C(CN(C)Cc2c(O)ccc3ccccc23)=C(O)C1=O)Cc1c(O)ccc2ccccc12
growth inhibition [1]: 30.7%
growth inhibition [2]: 4.85%
growth inhibition [3]: 34.1%
growth inhibition [4]: -1.25%
growth inhibition [5]: 5.3%
growth inhibition [6]: 28.9%

Oc1cc2c(cc1C(c1ccc3c(c1)OCO3)N1CCCC1)OCO2 (stereo unspecified)
growth inhibition [1]: -4.9%
growth inhibition [2]: -9.35%
growth inhibition [3]: 8.25%
growth inhibition [4]: -27.6%
growth inhibition [5]: 19.8%
growth inhibition [6]: 28.4%

CNn1c(-c2ccccc2)n[nH]c1=O
growth inhibition [1]: 6.65%
growth inhibition [2]: 2.85%
growth inhibition [3]: 11.4%
growth inhibition [4]: 26.2%
growth inhibition [5]: 6.45%
growth inhibition [6]: 19.4%

COc1cc(C2(C)SCCCS2)c(I)c(OC)c1OC
growth inhibition [1]: -8.55%
growth inhibition [2]: -3.05%
growth inhibition [3]: -8.15%
growth inhibition [4]: 13.2%
growth inhibition [5]: 2.85%
growth inhibition [6]: -14.4%

CC(=O)CCCS(=O)(=O)c1ccccc1
growth inhibition [1]: -1.5%
growth inhibition [2]: 14.9%
growth inhibition [3]: 0.9%
growth inhibition [4]: -12.7%
growth inhibition [5]: -3.8%
growth inhibition [6]: 5.2%

CCCCOP(=O)(OCCCC)/C(C#N)=C/c1ccc(C)o1
growth inhibition [1]: -21.2%
growth inhibition [2]: -40.8%
growth inhibition [3]: -4.85%
growth inhibition [4]: -35.4%
growth inhibition [5]: -4.7%
growth inhibition [6]: 10.1%

COC(=O)c1ccc2c(ccc[n+]2C)c1
growth inhibition [1]: -0.6%
growth inhibition [2]: 21.3%
growth inhibition [3]: -7.05%
growth inhibition [4]: 4.8%
growth inhibition [5]: -3.45%
growth inhibition [6]: 2.3%

N#CCc1nc(-c2ccccc2)n[nH]1
growth inhibition [1]: 11.2%
growth inhibition [2]: 4.55%
growth inhibition [3]: 13.1%
growth inhibition [4]: 5.6%
growth inhibition [5]: 4.5%
growth inhibition [6]: 11.7%

CCCCCCCCCCCCOP(=O)(O)OP(=O)(O)OCC1OC(n2cc(C)c(=O)[nH]c2=O)CC1O (stereo unspecified)
growth inhibition [1]: 35.4%
growth inhibition [2]: 13.9%
growth inhibition [3]: 47%
growth inhibition [4]: 14.7%
growth inhibition [5]: 14.4%
growth inhibition [6]: 7.55%

O=C(CN1CCCc2ccccc21)c1ccccc1
growth inhibition [1]: 6.75%
growth inhibition [2]: 6.7%
growth inhibition [3]: 4.55%
growth inhibition [4]: 10.3%
growth inhibition [5]: 19%
growth inhibition [6]: 10.4%
